Structures can show the parent of a compound that is named as a salt.
Tested on: RIVA
Assay: growth inhibition by drug alone (1 - RLU/untreated control) (fraction); higher = stronger inhibition
Settings: 177Lu-lilotomab satetraxetan 0 ug/ml
Procedure: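 RIVA (RI-1) ABC-DLBCL cells were pretreated or not for 18 h with 0.5 ug/ml 177Lu-lilotomab satetraxetan (600 MBq/mg), washed and seeded (3000 cells/well) on 384-well plates pre-printed with the Selleck Cambridge Cancer Compound library. Viability was read by RealTime-Glo luminescence on days 3-6 after seeding. Effect = 1 - RLU/mean RLU of the 48 untreated no-drug control wells per plate; Bliss score = (M-E)/(1-Fa).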

SMILES | growth inhibition by drug alone (10 nM, time (day): 3) | growth inhibition by drug alone (10 nM, time (day): 4) | growth inhibition by drug alone (10 nM, time (day): 5) | growth inhibition by drug alone (10 nM, time (day): 6) | growth inhibition by drug alone (100 nM, time (day): 3) | growth inhibition by drug alone (100 nM, time (day): 4) | growth inhibition by drug alone (100 nM, time (day): 5) | growth inhibition by drug alone (100 nM, time (day): 6)
CN1CCN(CCOc2cc(OC3CCOCC3)c3c(Nc4c(Cl)ccc5c4OCO5)ncnc3c2)CC1 [Saracatinib (AZD0530)] | -0.108 | -0.164 | -0.326 | -0.893 | -0.52 | -0.418 | -0.423 | -0.554
C[C@@H](Oc1cc(-n2cnc3ccc(CN4CCN(C)CC4)cc32)sc1C(N)=O)c1ccccc1C(F)(F)F | 0.364 | 0.265 | 0.248 | 0.223 | 0.944 | 0.961 | 0.967 | 0.969
Nc1nc(Cl)nc2c1ncn2[C@@H]1O[C@H](CO)[C@@H](O)[C@@H]1F [Clofarabine] | -0.085 | -0.0539 | -0.15 | -0.383 | 0.384 | 0.685 | 0.781 | 0.827
Nc1nc(N)c(N=O)c(OCC2CCCCC2)n1 | -0.226 | -0.243 | -0.283 | -0.504 | -0.331 | -0.36 | -0.322 | -0.473
COc1cccc2c1C(=O)c1c(O)c3c(c(O)c1C2=O)C[C@@](O)(C(C)=O)C[C@@H]3O[C@H]1C[C@H](N)[C@H](O)[C@H](C)O1 [Daunorubicin HCl (Daunomycin HCl)] | 0.109 | 0.134 | 0.15 | 0.0495 | 0.569 | 0.743 | 0.857 | 0.915

From the supplement of paper PMC6897291
